Source: PubChem (National Center for Advancing Translational Sciences (NCATS))
The list is not random: actives were taken first. Their share in the collection is about 19%.
HT1080 IDH1KD tx = toxicity to HT-1080 IDH1 knockdown cells (counter line). Potency, µM (series often up to 46.1 µM), for inactives: top-dose activity, negative = toxicity, actives largely listed as cytotoxic. HT-1080 IDH1 knockdown viability, ATP luminescence, 48 h. 360,000 tested, 2% active;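 further: 0% = DMSO wells and -100% = cell-free medium wells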
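Viability of IDH1-knockdown HT-1080 fibrosarcoma cells was assessed by CellTiter-Glo after 48 h at 37 °C with titrated compound; concentration-effect curves were classified by fit quality and response size.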
KB-V1 cytotox = kills drug-selected multidrug resistant KB-V1 cells; KB-V1 MDR cells viability, CellTiter-Glo, 72 h; Potency, µM (series often up to 46.1 µM), usual class: cytotoxic; 400,000 tested, 3.4% active; further: nearly all actives have a fitted effect of over 60% in size
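qHTS viability screen in drug-selected KB-V1 MDR cells: 72 h compound treatment at 37 degrees C, ATP luminescence end point.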
TDP1 cell CPT = DT40-hTDP1 cell growth loss with CPT. Potency, µM (top dose mostly 46.2 µM), for the others: at the highest dose activity change, negative = growth inhibition, hits mostly inhibitors. chicken DT40 Tdp1-/-;hTDP1 cells + 20 nM CPT, ATP luminescence, 48 h. AID 686979. 420,000 tested, 12% active; further: nearly all actives have a fitted effect of over 55% in size
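Chicken DT40 Tdp1-/- cells complemented with human TDP1, 400 cells/well, exposed to compounds plus 20 nM camptothecin for at least 48 h at 37 C; viability read as ATP content by CellTiter-Glo luminescence.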
HT1080-NT tox = kills 2HG-producing HT-1080-NT fibrosarcoma cells. AID 686970. Potency, µM (doses to about 46.1 µM), for the others: at the top dose activity, negative = less viability, actives largely listed as cytotoxic. 360,000 tested, 1.6% active. HT-1080-NT fibrosarcoma viability, CellTiter-Glo ATP luminescence, 48 h;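 further: NT is the 2HG producing partner of a matched IDH1 knockdown line; 0% = DMSO-treated cells and -100% = media-only wells without cells; nearly all actives have a fitted effect of over 55% in size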
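Toxicity toward the 2HG-producing NT line was scored as %Activity, normalised to DMSO and no-cell wells, from CellTiter-Glo luminescence after 48 hours' treatment.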
TDP1 cell noCPT = qHTS for Inhibitors of human tyrosyl-DNA phosphodiesterase 1 (TDP1): qHTS in cells in absence of CPT; DT40 Tdp1-/- hTDP1 cells, no CPT, ATP luminescence, 48 h; Potency, µM (series often up to 46.2 µM), for the others: top-dose activity change, negative = growth inhibition, hits mostly inhibitors; 420,000 tested, 15% active; AID 686978, 2013; further: nearly all actives have a fitted effect of over 55% in size
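Luminescent ATP content (CellTiter-Glo) served as the growth readout. Knockout chicken DT40 cells expressing human TDP1 were exposed to compounds without camptothecin for a minimum 48 hr at 37 °C.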
KB-3-1 cytotox = KB-3-1 parental cell cytotoxicity; KB-3-1 viability, CellTiter-Glo ATP luminescence, 72 h; Potency, µM (doses to about 46.1 µM), hits mostly cytotoxic; 400,000 tested, 1.4% active; AID 1347075; further: nearly all actives have a fitted effect of over 60% in size
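Viability of parental KB-3-1 cells, measured by CellTiter-Glo luminescence, followed a 72 h incubation at 37 °C with pinned compounds in phenol-red-free DMEM containing 10% FBS.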
* marks the source's active call; other numbers are inactive results; i = inactive; ? = inconclusive; . = not tested or not shown; [ ] = another dose, or the depositor's remark. The call rests on the fitted dose curve; in most records, active means well fitted curve in the direction sought with a large enough effect; inconclusive means small, poorly fitted or top-dose-only effect, or another doubt; inactive means no such curve, though single readings can be large; an effect the other way counts as inactive or inconclusive. Unless noted, on the % scale 0 is the no-effect control and ±100 the full control effect; potency means the concentration at half of the fitted maximal effect.

SMILES	HT1080 IDH1KD tx	KB-V1 cytotox	TDP1 cell CPT	HT1080-NT tox	TDP1 cell noCPT	KB-3-1 cytotox
COc1cccc(-c2cc(C(=O)Nc3c(C)nn(Cc4ccccc4)c3C)no2)c1	?	i	?	-7%	18µM*	i
COc1ccc(CCNC(=O)c2cc3c(=O)n(C)c4ccccc4c3n2C)cc1OC	0%	?	?	9%	16µM*	i
CN(CCCNC(=O)c1ccc(CS(=O)c2ccc(Br)cc2)o1)Cc1ccccc1 (stereo not drawn)	14%	i	-13%	11%	22%	i
COc1ccc(S(=O)(=O)N(CC(=O)Nc2ccc(S(=O)(=O)N3CCOCC3)cc2)Cc2ccc(F)cc2)cc1	-13%	?	21µM*	-11%	15µM*	i
O=C(N/N=C/c1ccccn1)c1cc(-c2ccccc2Cl)n[nH]1	-24%	i	?	-1%	18µM*	i
O=C(C[C@@H]1C/C=C\CC[C@@H](Cc2ccc(F)cc2)C(=O)OC[C@@H]2CCCN2C1=O)NCCO	0%	?	-4%	5%	?	i
CCN(CC)c1ccc(C(=C2C=CC(=[N+](CC)CC)C=C2)c2ccccc2)cc1	1µM*	?	0.16µM*	2.6µM*	0.15µM*	0.026µM*
COc1ccc(S(=O)(=O)N2C[C@@H](O)COC[C@@H]3O[C@H](CC(=O)NCCCN4CCOCC4)CC[C@H]32)cc1	22%	i	-5%	12%	0%	i
CC(C)(C)OC(=O)N1CCC(c2nnc(SCc3ccccc3)o2)CC1	.	?	.	.	.	i
COc1ccc(-n2c(-c3ccc(Cl)cc3)c[n+]3c2CCCCC3)cc1	?	i	0.82µM*	?	0.73µM*	i
CCOC(=O)c1c(S(=O)(=O)N2CCCC(C(=O)N3CCN(c4cccc(C)c4C)CC3)C2)c(C)n(C)c1C (stereo not drawn)	.	i	7.3µM*	.	9.2µM*	i
CCN(CC)c1nc(-c2ccc(C(C)(C)C)cc2)nc2ccccc12	.	i	23µM*	.	?	?
Cc1cc(C)cc(-n2ccnc2SCC(=O)Nc2cccc3ccccc23)c1	.	i	21µM*	.	18µM*	i
CCOC(=O)C1=C(C)c2ccccc2N(C(=O)OC)C1(C)C(=O)OCC (stereo not drawn)	0%	i	10µM*	3%	10µM*	i
COc1ccc(NC(=O)CN(c2cc(C)cc(C)c2)S(=O)(=O)c2c(C)noc2C)cc1OC	2%	i	?	0%	?	i
O=C(NCc1ccccc1)C(c1ccncc1)n1c(=O)c(-c2cc3ccccc3[nH]2)nc2ccccc21 (stereo not drawn)	?	?	?	?	?	i
CC(C)CN1CCCC2(CCN(C(=O)c3cc(C(F)(F)F)cc(C(F)(F)F)c3)CC2)C1	.	.	-9%	.	-25%	.
O=C(CSc1nc2nc(-c3cccs3)cc(C(F)(F)F)c2c(=O)[nH]1)Nc1ccc(F)c(F)c1	?	?	6.5µM*	?	4.1µM*	15µM*
Cc1ccc(C#CC[N+]2(CC#Cc3ccc(C)cc3)CCCCC2)cc1	15µM*	i	0.46µM*	21µM*	0.029µM*	?
O=C(NCCc1nc2ccccc2n1CCOc1ccc2ccccc2c1)C1CCCCC1	.	i	?	.	?	i
CN(C)C(=O)CCc1ccc2c3c([nH]c2c1)[C@]1(CCc2ccccc2)[C@@H](C(=O)N2CCCCC2)C[C@H](CC(=O)NCc2cccc(C(F)(F)F)c2)C(=O)N1CC3	4%	i	?	14%	21µM*	?
CCn1cc(S(=O)(=O)c2cc(C)cc(C)c2)c(=O)c2cc(F)c(N3CCC(C)CC3)cc21	.	.	-101%	.	?	.
O=C(O)c1cccc2cccc(-c3c4ccc(=O)c(O)c-4oc4c(O)c(O)ccc34)c12	-2%	i	10µM*	0%	7.3µM*	i
